The supplement of paper PMC10498489
In all, about 2,300 compounds went through this assay and about 330 (14%) showed activity.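 How the source made its calls: active = median modified Z-score above 1.96; inactive = 1.96 or below.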 Not all results are given here.

Tested on: HepG2 Srxn1-GFP reporter cells (+30 nM CDDO-Me)
Test: Srxn1-GFP intensity median modified Z-score relative to plate median; higher = stronger NRF2 / oxidative stress reporter activation, active = hit call of the paper
Settings: 10 µM; exposure time: 24h
Outline: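 The modified Z-score of GFP intensity was computed per plate, and the median over replicates is reported. HepG2 Srxn1-GFP BAC reporter cells in three replicate plates were treated for 24 h with compound at 10 μM plus an NRF2 activator at 30 nM (≤0.1% DMSO). Per-cell cytoplasmic GFP came from confocal images, excluding those with under 100 cells, and scaling used 1.4826 × median absolute deviation.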

Srxn1-GFP intensity median modified Z-score, inactive:
CC(=O)N=c1[nH]cc([N+](=O)[O-])s1 [euspeclibcmpd793] 0.152, CC(=O)[C@@]1(O)CCC2C3CC=C4CC(=O)CC[C@]4(C)C3CC[C@@]21C (some centres undefined) [euspeclibcmpd1279] -0.195, COC(=O)CC1C(C)(C)C(OC(C)=O)C2C(OC(C)=O)C34OC2(O)C1(C)C3CCC1(C)C4=CC(=O)OC1c1ccoc1 (stereo not drawn) [euspeclibcmpd1938] -0.377, O=C(Oc1ccccc1C(=O)O)c1ccccc1O [euspeclibcmpd2] -0.023, Cc1ccc(C(=O)Oc2cccc3cccnc23)cc1 0.989, CC1CN(C)CCN1C(=O)c1ccc(CCNS(C)(=O)=O)s1 (centres undefined) 1.16, N=C(N)NCC1COC2(CCCCC2)O1 (centres undefined) [euspeclibcmpd1929] -0.0176, CC(C)c1c(O)c(-c2cc3c(c(C(C)C)c2O)CCC2C(C)(C)CCC[C@]32C)cc2c1CCC1C(C)(C)CCC[C@]21C (some centres undefined) [euspeclibcmpd1653] -0.248, CCOC(=O)N=c1[nH]c2ccccc2[nH]1 [euspeclibcmpd787] -0.0391, NC[C@@H]1CC[C@@H](N)[C@@H](O[C@H]2[C@H](O)[C@@H](O[C@H]3O[C@H](CO)[C@@H](O)[C@H](N)[C@H]3O)[C@H](N)C[C@@H]2N)O1 [euspeclibcmpd1045] -0.0322, O=C(O)c1cc(-c2ccccc2)nc2cc(Br)ccc12 1.37, CNCCCN1c2ccccc2CCc2ccccc21 [euspeclibcmpd86] 1.22, CCOC(=O)C1=CC(OC(CC)CC)[C@H](NC(C)=O)[C@@H](N)C1 (some centres undefined) [euspeclibcmpd2394] -0.535, Nc1cc(-c2ccncc2)c[nH]c1=O [euspeclibcmpd524] -0.435, C[C@]12CCC3c4ccc(OC(=O)c5ccccc5)cc4CCC3C1CC[C@@H]2O (some centres undefined) [euspeclibcmpd412] 0.298, Oc1cc2cc(CCN3CCN(c4nsc5ccccc45)CC3)c(Cl)cc2[nH]1 [euspeclibcmpd1992] -0.197, Cc1ccc(O)cc1 [euspeclibcmpd76] -0.159, O=C(O)C1=C(CSc2nnnn2CS(=O)(=O)O)CSC2C(NC(=O)C(O)c3ccccc3)C(=O)N12 (centres undefined) [euspeclibcmpd2255] 0.114, CC(=O)OCC(=O)[C@@]12OC3(CCCC3)O[C@@H]1CC1C3CC=C4CC(=O)C=C[C@]4(C)[C@@]3(F)[C@@H](O)C[C@@]12C (some centres undefined) [euspeclibcmpd606] -0.413, NC(=O)c1ccc([N+](=O)[O-])cc1Cl [euspeclibcmpd514] -0.559, O=c1c(CC[S+]([O-])c2ccccc2)c(O)n(-c2ccccc2)n1-c1ccccc1 (centres undefined) [euspeclibcmpd282] -0.197, C#C[C@]1(O)CCC2C3CCc4cc(OC)ccc4C3CC[C@@]21C (some centres undefined) [euspeclibcmpd184] 0.203, Oc1ccc2c(c1)OC[C@]1(O)C=c3cc(O)c(O)cc3=C21 [euspeclibcmpd1461] -0.856, Cc1c[nH]c2ccccc12 [euspeclibcmpd1495] 0.0463, CCCCC(=O)O[C@]1(C(=O)CO)[C@@H](C)CC2C3CC=C4CC(=O)C=C[C@]4(C)[C@@]3(F)C(O)C[C@@]21C (some centres undefined) [euspeclibcmpd36] -0.635, CC(O)CNS(=O)(=O)CC1CN(C(=O)C2CC2C)CCO1 (centres undefined) 1.25, COc1cc(O)c(C(=O)c2ccccc2)cc1O [euspeclibcmpd1987] -0.376, CCCC(=O)N=c1[nH]cnc2c1ncn2C1O[C@@H]2COP(=O)(O)O[C@H]2[C@H]1OC(=O)CCC (stereo partly drawn) [euspeclibcmpd1111] 0.97, COC(=O)C1=C2C(=O)CC(C)C2C(O[C@@H]2O[C@H](CO)[C@@H](O)[C@H](O)[C@H]2O)OC1 (some centres undefined) [euspeclibcmpd2225] -0.236, COc1cc(O)c2c(=O)cc(-c3ccc(O)cc3)oc2c1 [euspeclibcmpd2253] 0.0845, O=C(O)c1ccccc1C(=O)Nc1ccc(S(=O)(=O)N=c2[nH]ccs2)cc1 [euspeclibcmpd427] 0.584, CCC(=O)OCC(=O)[C@@]1(OC(=O)CC)[C@@H](C)CC2C3CC=C4CC(=O)C=C[C@]4(C)C3(F)[C@@H](O)C[C@@]21C (some centres undefined) [euspeclibcmpd541] -0.359, N[C@@H]1[C@@H](O)[C@H](O)[C@@H](CO)O[C@H]1O [euspeclibcmpd140] 0.0216, CON=C1C[C@]2(C[C@@H]3C[C@@H](C/C=C(\C)C[C@@H](C)/C=C/C=C4\CO[C@@H]5[C@H](O)C(C)=CC(C(=O)O3)[C@]45O)O2)O[C@H](/C(C)=C/C(C)C)C1C (some centres undefined) [euspeclibcmpd768] -0.575

Srxn1-GFP intensity median modified Z-score, active:
CSc1nc2cc(Cl)c(Oc3cccc(Cl)c3Cl)cc2[nH]1 [euspeclibcmpd1225] 4.92, CN(C)N=Nc1[nH]cnc1C(N)=O [euspeclibcmpd80] 60.7, COc1cc2oc3cc(OC)c(OC)c(CC=C(C)C)c3c(=O)c2c(OC)c1CC=C(C)C [euspeclibcmpd1951] 13.2, Clc1ccc(CSC(Cn2ccnc2)c2ccc(Cl)cc2Cl)cc1 (centres undefined) [euspeclibcmpd401] 22.5, CCCCC(=O)Oc1ccccc1C(=O)O [euspeclibcmpd1887] 14.5, CC(=O)O[C@H]1CC[C@@]2(C)C(C[C@@H](OC(C)=O)[C@]3(C)C2CC[C@@]2(C)[C@H](c4ccoc4)OC(=O)C4O[C@]423)C1(C)C (stereo partly drawn) [euspeclibcmpd2319] 5.12, N#CCC(=O)NN [euspeclibcmpd1098] 3.08, CC(=O)O[C@@H]1CC2C(C)(C)C(=O)C=C[C@]2(C)C2CC[C@@]3(C)[C@H](c4ccoc4)OC(=O)C4O[C@]43[C@@]21C (stereo partly drawn) [euspeclibcmpd1359] 23.9, CC(=O)C1CCC2C3CC=C4CC(=O)CC[C@]4(C)C3CC[C@]12C (some centres undefined) [euspeclibcmpd251] 2.27, Oc1oc(O)c2c1C1CCC2O1 [euspeclibcmpd1748] 3
